# ChEMBL document CHEMBL1961873, “Compounds: GSK PKIS; Assays: Nanosyn kinase panel” (2012)
# Key:
# [1] = molecular target: T1, Aurora kinase A (Homo sapiens) (UniProt O14965); conditions: at 1 µM;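 note: values are mean percent inhibition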
# T1 sequence (whole entry): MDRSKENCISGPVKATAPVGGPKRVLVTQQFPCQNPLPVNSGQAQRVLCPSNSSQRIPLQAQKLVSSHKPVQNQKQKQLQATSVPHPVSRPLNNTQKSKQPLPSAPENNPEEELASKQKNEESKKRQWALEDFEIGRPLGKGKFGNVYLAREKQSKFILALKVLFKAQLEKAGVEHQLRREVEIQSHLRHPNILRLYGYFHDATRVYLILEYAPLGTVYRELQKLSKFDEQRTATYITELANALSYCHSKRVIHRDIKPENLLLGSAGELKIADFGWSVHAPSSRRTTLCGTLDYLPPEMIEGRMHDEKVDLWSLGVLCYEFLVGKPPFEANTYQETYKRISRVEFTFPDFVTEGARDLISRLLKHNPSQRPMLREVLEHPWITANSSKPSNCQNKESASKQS
# [2] = molecular target: Aurora kinase B (Homo sapiens) (UniProt Q96GD4); conditions: at 0.1 µM
# Sequence of Aurora kinase B (Homo sapiens) (Q96GD4 whole entry): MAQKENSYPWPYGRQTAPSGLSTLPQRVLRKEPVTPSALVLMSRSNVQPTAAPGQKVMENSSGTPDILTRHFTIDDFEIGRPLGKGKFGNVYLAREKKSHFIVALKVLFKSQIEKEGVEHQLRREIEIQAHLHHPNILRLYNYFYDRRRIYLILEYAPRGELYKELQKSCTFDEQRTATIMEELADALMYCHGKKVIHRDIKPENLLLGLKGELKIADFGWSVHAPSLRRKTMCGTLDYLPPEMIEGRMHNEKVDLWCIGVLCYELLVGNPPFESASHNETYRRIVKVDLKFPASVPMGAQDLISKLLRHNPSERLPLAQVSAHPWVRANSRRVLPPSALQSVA
# [3] = molecular target: Aurora kinase B (Homo sapiens) (UniProt Q96GD4); conditions: at 1 µM
# [4] = molecular target: T2, Aurora kinase C (Homo sapiens) (UniProt Q9UQB9); conditions: at 0.1 µM
# T2 sequence (whole entry): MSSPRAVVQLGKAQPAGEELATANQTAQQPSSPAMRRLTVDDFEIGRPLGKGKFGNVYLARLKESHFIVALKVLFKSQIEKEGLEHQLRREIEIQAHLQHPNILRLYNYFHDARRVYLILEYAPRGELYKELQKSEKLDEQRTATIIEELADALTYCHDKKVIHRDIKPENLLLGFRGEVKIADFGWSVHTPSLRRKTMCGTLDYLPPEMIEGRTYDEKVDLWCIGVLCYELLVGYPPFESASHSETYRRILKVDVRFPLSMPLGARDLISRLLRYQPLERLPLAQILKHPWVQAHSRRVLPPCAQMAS
# [5] = molecular target: T2, Aurora kinase C (Homo sapiens); conditions: at 1 µM
# [6] = molecular target: Serine/threonine-protein kinase 10 (Homo sapiens) (UniProt O94804); conditions: at 0.1 µM
# Sequence of Serine/threonine-protein kinase 10 (Homo sapiens) (O94804 whole entry, looked up): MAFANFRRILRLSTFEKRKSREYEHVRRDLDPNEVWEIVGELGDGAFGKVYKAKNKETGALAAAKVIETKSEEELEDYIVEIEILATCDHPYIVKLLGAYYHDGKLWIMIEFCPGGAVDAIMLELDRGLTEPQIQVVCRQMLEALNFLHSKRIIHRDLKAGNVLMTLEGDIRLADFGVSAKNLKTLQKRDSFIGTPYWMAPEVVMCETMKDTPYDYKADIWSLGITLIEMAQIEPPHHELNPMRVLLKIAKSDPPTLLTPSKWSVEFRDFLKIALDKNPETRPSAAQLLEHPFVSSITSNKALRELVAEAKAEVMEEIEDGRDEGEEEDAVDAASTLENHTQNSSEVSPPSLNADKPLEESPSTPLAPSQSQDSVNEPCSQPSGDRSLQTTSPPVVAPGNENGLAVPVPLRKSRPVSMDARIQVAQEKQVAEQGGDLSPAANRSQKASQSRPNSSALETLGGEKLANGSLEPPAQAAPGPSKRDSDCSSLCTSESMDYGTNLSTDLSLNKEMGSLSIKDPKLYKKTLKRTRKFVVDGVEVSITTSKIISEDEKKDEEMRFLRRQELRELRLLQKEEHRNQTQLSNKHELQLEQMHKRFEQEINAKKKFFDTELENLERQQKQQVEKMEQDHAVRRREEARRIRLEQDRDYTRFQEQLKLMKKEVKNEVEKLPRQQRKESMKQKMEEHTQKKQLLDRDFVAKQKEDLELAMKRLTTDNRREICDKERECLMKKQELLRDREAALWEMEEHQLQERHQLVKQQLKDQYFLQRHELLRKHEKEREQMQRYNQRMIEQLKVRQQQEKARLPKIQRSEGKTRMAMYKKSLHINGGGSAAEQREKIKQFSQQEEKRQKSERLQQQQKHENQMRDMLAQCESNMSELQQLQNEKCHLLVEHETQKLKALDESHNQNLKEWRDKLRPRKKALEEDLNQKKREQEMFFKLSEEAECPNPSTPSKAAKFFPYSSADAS
# [7] = molecular target: Serine/threonine-protein kinase 10 (Homo sapiens) (UniProt O94804); conditions: at 1 µM
# [8] = molecular target: T3, Mitogen-activated protein kinase kinase kinase kinase 2 (Homo sapiens) (UniProt Q12851); conditions: at 0.1 µM
# T3 sequence (whole entry): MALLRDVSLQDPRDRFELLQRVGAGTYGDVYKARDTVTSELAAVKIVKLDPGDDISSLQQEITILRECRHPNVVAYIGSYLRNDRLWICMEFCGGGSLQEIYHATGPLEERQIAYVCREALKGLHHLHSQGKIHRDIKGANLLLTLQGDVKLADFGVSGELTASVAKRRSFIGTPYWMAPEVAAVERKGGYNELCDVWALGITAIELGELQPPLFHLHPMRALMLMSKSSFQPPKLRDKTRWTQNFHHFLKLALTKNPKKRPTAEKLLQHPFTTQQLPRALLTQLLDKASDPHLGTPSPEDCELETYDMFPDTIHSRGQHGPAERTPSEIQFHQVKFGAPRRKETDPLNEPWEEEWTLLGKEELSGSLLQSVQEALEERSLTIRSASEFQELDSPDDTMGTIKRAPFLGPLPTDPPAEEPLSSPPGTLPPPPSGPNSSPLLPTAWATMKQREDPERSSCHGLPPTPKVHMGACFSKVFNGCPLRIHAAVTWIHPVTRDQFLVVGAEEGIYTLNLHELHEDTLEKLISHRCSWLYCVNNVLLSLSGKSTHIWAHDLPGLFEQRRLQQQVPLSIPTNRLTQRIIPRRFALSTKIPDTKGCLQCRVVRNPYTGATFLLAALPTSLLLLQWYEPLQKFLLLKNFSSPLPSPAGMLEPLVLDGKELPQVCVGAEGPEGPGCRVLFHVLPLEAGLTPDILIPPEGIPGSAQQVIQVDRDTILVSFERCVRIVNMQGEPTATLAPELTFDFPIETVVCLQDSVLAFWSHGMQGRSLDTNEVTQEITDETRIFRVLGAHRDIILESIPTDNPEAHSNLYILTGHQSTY
# [9] = molecular target: T3, Mitogen-activated protein kinase kinase kinase kinase 2 (Homo sapiens); conditions: at 1 µM
# [10] = molecular target: Mitogen-activated protein kinase kinase kinase kinase 4 (Homo sapiens) (UniProt O95819); conditions: at 0.1 µM
# Sequence of Mitogen-activated protein kinase kinase kinase kinase 4 (Homo sapiens) (O95819 2-1239 limits assumed): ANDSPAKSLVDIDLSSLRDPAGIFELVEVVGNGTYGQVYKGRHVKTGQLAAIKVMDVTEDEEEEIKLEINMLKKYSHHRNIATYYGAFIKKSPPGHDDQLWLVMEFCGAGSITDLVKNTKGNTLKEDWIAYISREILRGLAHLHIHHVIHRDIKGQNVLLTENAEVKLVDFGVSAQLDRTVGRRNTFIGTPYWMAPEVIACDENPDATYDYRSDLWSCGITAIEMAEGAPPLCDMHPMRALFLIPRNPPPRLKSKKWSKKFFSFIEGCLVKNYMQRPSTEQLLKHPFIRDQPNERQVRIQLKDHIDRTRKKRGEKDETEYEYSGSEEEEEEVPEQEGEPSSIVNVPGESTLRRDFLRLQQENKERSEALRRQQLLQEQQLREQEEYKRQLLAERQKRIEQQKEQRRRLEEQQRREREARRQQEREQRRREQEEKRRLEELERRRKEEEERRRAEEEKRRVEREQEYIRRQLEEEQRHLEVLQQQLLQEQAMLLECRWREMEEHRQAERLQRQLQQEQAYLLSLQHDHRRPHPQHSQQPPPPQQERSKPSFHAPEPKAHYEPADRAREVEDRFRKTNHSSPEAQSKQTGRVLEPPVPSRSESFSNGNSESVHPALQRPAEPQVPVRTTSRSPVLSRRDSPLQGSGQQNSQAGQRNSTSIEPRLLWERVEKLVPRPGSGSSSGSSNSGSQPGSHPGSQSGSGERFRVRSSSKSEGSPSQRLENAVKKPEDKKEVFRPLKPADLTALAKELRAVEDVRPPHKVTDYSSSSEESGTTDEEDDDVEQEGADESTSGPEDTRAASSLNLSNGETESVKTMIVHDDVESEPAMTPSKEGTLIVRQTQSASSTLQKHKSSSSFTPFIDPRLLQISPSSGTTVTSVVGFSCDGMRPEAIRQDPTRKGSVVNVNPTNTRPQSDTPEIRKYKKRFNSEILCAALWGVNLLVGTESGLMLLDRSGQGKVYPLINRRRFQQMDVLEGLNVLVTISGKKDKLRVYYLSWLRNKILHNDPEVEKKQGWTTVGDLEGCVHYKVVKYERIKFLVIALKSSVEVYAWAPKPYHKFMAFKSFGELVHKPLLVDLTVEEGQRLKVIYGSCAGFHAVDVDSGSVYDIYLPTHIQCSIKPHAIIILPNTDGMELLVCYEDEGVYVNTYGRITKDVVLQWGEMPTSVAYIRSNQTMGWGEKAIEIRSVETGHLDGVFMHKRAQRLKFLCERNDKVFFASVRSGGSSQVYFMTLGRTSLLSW
# [11] = molecular target: Mitogen-activated protein kinase kinase kinase kinase 4 (Homo sapiens) (UniProt O95819); conditions: at 1 µM
# [12] = molecular target: Dual specificity mitogen-activated protein kinase kinase 1 (Homo sapiens) (UniProt Q02750); conditions: at 0.1 µM
# Sequence of Dual specificity mitogen-activated protein kinase kinase 1 (Homo sapiens) (Q02750 whole entry): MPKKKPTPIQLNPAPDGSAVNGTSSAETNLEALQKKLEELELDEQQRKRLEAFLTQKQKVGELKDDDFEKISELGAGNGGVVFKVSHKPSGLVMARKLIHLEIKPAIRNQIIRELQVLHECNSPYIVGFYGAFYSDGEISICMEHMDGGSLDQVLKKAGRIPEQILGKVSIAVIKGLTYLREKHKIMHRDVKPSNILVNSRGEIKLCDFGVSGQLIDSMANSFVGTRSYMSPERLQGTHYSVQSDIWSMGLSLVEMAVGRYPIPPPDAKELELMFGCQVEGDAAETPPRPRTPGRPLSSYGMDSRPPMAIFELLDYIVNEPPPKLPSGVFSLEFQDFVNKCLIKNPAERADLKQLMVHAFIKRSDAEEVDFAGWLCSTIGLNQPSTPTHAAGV
# [13] = molecular target: Dual specificity mitogen-activated protein kinase kinase 1 (Homo sapiens) (UniProt Q02750); conditions: at 1 µM
# [14] = molecular target: Misshapen-like kinase 1 (Homo sapiens) (UniProt Q8N4C8); conditions: at 0.1 µM
# Sequence of Misshapen-like kinase 1 (Homo sapiens) (Q8N4C8 whole entry, looked up): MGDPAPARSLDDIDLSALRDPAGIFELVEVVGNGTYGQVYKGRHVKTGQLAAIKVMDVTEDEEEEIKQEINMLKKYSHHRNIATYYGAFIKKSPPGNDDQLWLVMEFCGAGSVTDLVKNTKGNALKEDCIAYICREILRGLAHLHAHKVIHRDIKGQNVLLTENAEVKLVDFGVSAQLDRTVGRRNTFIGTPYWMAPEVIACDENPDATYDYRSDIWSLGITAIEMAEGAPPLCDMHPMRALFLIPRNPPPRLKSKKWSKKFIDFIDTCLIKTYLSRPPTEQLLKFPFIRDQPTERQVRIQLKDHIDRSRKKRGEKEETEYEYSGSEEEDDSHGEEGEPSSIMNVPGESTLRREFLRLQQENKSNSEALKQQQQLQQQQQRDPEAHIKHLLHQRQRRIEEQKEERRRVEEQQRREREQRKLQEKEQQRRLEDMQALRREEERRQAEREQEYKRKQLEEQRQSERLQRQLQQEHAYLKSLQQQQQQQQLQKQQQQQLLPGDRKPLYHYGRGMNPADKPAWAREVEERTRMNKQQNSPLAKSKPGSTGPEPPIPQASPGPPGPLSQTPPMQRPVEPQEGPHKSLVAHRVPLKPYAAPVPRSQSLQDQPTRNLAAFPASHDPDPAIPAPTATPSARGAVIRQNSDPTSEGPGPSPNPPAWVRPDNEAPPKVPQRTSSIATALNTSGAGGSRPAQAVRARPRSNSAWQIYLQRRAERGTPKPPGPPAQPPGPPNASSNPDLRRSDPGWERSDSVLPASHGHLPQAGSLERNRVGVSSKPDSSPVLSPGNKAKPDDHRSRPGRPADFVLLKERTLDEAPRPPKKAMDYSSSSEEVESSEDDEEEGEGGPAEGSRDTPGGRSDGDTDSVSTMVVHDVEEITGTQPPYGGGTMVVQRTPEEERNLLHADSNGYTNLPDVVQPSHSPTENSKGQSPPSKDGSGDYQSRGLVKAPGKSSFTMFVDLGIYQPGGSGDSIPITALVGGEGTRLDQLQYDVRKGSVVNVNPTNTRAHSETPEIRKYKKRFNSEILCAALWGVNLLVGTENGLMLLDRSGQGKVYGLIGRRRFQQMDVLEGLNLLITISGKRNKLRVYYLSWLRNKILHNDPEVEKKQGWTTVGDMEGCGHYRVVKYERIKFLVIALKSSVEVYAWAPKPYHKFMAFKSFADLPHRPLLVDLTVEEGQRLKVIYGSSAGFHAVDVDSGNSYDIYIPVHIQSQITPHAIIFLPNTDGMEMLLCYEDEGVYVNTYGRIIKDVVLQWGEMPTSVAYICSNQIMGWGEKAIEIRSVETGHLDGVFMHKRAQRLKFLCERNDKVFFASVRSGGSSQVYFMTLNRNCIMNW
# [15] = molecular target: Misshapen-like kinase 1 (Homo sapiens) (UniProt Q8N4C8); conditions: at 1 µM
# [16] = molecular target: T4, Serine/threonine-protein kinase 4 (Homo sapiens) (UniProt Q13043); conditions: at 0.1 µM
# T4 sequence (whole entry): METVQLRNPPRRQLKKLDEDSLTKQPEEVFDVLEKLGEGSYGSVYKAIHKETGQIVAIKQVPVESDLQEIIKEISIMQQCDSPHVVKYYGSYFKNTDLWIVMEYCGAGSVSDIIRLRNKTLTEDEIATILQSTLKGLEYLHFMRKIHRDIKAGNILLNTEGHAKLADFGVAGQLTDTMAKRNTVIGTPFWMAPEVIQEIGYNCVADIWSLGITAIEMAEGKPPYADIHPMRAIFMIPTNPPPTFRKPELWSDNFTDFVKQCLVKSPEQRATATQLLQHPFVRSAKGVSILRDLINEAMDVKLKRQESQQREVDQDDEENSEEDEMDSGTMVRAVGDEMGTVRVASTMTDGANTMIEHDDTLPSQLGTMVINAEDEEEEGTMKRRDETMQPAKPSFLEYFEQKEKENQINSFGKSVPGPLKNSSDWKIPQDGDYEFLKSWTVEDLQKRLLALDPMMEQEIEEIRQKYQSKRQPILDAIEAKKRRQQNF
# [17] = molecular target: T4, Serine/threonine-protein kinase 4 (Homo sapiens); conditions: at 1 µM
# [18] = molecular target: T5, Serine/threonine-protein kinase 3 (Homo sapiens) (UniProt Q13188); conditions: at 0.1 µM
# T5 sequence (whole entry): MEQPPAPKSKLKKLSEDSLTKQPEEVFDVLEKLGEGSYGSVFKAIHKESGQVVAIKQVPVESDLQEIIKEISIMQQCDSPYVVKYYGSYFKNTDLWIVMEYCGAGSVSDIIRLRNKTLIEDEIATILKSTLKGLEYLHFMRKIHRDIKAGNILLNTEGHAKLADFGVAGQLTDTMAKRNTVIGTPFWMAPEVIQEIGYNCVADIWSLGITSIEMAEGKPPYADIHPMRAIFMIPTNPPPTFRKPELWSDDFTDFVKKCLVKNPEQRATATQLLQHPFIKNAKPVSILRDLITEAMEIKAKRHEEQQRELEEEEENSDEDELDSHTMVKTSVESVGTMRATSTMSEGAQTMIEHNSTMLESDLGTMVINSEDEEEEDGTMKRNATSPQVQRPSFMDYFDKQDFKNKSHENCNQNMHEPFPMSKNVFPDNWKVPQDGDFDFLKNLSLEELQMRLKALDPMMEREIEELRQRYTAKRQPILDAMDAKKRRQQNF
# [19] = molecular target: T5, Serine/threonine-protein kinase 3 (Homo sapiens); conditions: at 1 µM
# [20] = molecular target: Serine/threonine-protein kinase 26 (Homo sapiens) (UniProt Q9P289); conditions: at 0.1 µM
# Sequence of Serine/threonine-protein kinase 26 (Homo sapiens) (Q9P289 2-416 limits assumed): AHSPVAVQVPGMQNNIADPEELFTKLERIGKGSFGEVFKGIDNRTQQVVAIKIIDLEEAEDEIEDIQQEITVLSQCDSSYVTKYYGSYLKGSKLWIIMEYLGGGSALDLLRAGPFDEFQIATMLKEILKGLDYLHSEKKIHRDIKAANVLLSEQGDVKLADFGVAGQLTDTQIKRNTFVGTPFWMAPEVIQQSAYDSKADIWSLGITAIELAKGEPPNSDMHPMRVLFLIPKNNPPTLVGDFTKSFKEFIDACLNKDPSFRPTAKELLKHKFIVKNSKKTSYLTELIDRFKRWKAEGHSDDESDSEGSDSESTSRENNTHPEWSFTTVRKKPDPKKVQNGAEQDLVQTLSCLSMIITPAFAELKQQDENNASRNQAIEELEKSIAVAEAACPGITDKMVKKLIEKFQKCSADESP
SMILES,inhibition [1],inhibition [2],inhibition [3],inhibition [4],inhibition [5],inhibition [6],inhibition [7],inhibition [8],inhibition [9],inhibition [10],inhibition [11],inhibition [12],inhibition [13],inhibition [14],inhibition [15],inhibition [16],inhibition [17],inhibition [18],inhibition [19],inhibition [20]
CNC(=O)c1sc(-n2cnc3cc(OC)c(OC)cc32)cc1OCc1ccccc1C(F)(F)F,4.37%,6.28%,16.6%,5.07%,20.8%,10.4%,31.6%,3.26%,7.14%,8.53%,12.2%,3.14%,3.6%,9.53%,12.2%,2.47%,3.85%,5.34%,7.16%,-0.27%
CCN1CCC(C(=O)Nc2n[nH]c3nnc(-c4cccc(F)c4F)cc23)CC1,0.34%,-0.39%,3.97%,0.94%,5.27%,-0.44%,-0.07%,2.45%,3.52%,3.47%,6.9%,2.15%,2%,2.44%,5.72%,0.2%,4.08%,-0.56%,2.63%,0.52%
O=C(Nc1n[nH]c2nnc(-c3cccnc3)cc12)C1CC1,0.07%,0.12%,3.67%,-1.84%,3.75%,-0.21%,0.78%,0.63%,1.06%,3.78%,20.3%,0.74%,3.42%,1.29%,13.1%,-0.95%,-0.48%,-2.99%,-0.37%,0.94%
CS(=O)(=O)CCNCc1ccc(-c2ccc3ncnc(Nc4ccc(OCc5ccccc5)cc4)c3c2)o1,7.7%,4.74%,10%,2.17%,7.65%,5.66%,7.82%,0.28%,1.58%,3.5%,6.76%,2.75%,2.72%,5.38%,5.67%,3.24%,3.52%,5.36%,3.74%,0.02%
Cc1c2ccc(N(C)c3ccnc(Nc4cccc(S(N)(=O)=O)c4)n3)cc2nn1C,72.2%,12.5%,54.2%,15.8%,81.6%,23.4%,64.4%,7.77%,41%,11.1%,55.2%,6.31%,10.7%,12.8%,55.3%,6.6%,8.01%,5.78%,7.64%,-1.28%
NC(=O)c1ccc2c(-c3ccnc(NCCCO)n3)c(-c3ccc(F)cc3)nn2c1,3.29%,2.54%,0.26%,0.74%,6.84%,5.04%,12.3%,1.47%,7.29%,9.85%,51.7%,6.94%,13.2%,10.1%,35.5%,4.48%,5.36%,4.28%,4.67%,-2.37%
O=C(O[C@H]1CN[C@H](C#Cc2cc3ncnc(Nc4ccc5c(cnn5Cc5ccccc5)c4)c3s2)C1)N1CCOCC1,3.44%,0.76%,11.1%,2.11%,27.6%,0.93%,7.07%,0.52%,2.14%,-0.91%,2.37%,-0.35%,-0.55%,-0.37%,1.62%,2.4%,4.54%,1.56%,5.49%,0.75%
Fc1cccc(COc2ccc(Nc3ncncc3C#Cc3ccccc3)cc2Cl)c1,9%,-1.58%,6%,1.15%,-2.38%,2.78%,11.7%,0.81%,0.54%,6.19%,15%,6%,4.44%,7.69%,15.9%,6.89%,9.95%,6.83%,8.97%,-0.45%
CCOc1ccc2c(-c3ccnc(Nc4cc(OC)cc(C(F)(F)F)c4)n3)cnn2n1,13%,2.18%,8.92%,1.08%,4.09%,-0.06%,3.44%,0.08%,2.69%,1.85%,8.47%,0.11%,0.8%,2.19%,6.36%,0.03%,1.83%,-0.19%,2.45%,1.73%
CS(=O)(=O)CCNCc1ccc(-c2ccc3ncnc(Nc4ccc(OCc5cccc(C(F)(F)F)c5)cc4)c3c2)o1,4.78%,5.65%,4.87%,1.93%,4.53%,9.88%,11.7%,-0.93%,2.32%,2.66%,6.36%,3.29%,5.38%,5.26%,3.68%,3.43%,5.83%,4.6%,5.04%,-1.93%
COc1cc(N2CCN(C(C)C)CC2)ccc1Nc1nc(Nc2cccc3ncccc23)c2cc[nH]c2n1,4.47%,0.66%,4.9%,0.27%,-0.31%,1.54%,0.74%,2.02%,2.89%,1.88%,8.08%,-1.29%,0.07%,0.56%,6.73%,-1.1%,0.07%,0.03%,0.57%,-0.29%
CS(=O)(=O)CCNCc1ccoc1-c1ccc2ncnc(Nc3ccc(OCc4ccccc4)cc3)c2c1,5.63%,0.11%,8.33%,3.25%,9.46%,-0.07%,3.99%,1.72%,1.42%,0.34%,4.29%,1.46%,2.49%,1.28%,2.65%,1.95%,2.79%,2.37%,3.29%,-1.84%
